Source: PubChem BioAssay
The source made the active and inactive calls.

Tests used:
[1] = small molecules captured by biotinylated probe aFSTL3 – biochemical, small-molecule microarray, fluorescence 635/667, stem cell growth factor project, primary screen (AID 1064); settings: higher = more signal;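 also: measures binding of the biotinylated anti-FSTL3 antibody to printed compounds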
[2] = binders from COS7 lysate, DM2A8 probe, primary screen, torsin A project, cell lysate, small-molecule microarray, fluorescence 635/667 (AID 1065); settings: higher = more signal, COS7 lysate expressing mutant human TOR1A
[3] = small molecules captured by biotinylated probe aFGF2 – biochemical, small-molecule microarray, fluorescence 635/667, stem cell growth factor project, primary screen (AID 1067); settings: higher = more signal;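 also: measures binding of biotinylated aFGF2 protein to printed compounds on slides; z-score merges feature fluorescence and signal-to-noise across triplicate slides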
[4] = small molecules captured by biotinylated probe aFGF10 – biochemical, small-molecule microarray, fluorescence 635/667, stem cell growth factor project, primary screen (AID 1071); settings: higher = more signal;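 also: score merges 667 nm spot intensity and signal to noise from triplicate slides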
[5] = biological target: Neurogenic locus notch homolog protein 2 (Homo sapiens) (UniProt Q04721); experiment: small molecules binding Notch2 protein – biochemical, small-molecule microarray, 635 nm fluorescence, stem cell growth factors, primary screen (AID 1073); settings: higher = more signal
[6] = biological target: Pro-neuregulin-1, membrane-bound isoform (Homo sapiens) (UniProt Q02297); experiment: small molecules binding neuregulin-1 protein – biochemical, small-molecule microarray, fluorescence 635/667, psychiatric disease protein project, primary screen (AID 1075); settings: NRG1 binding, 635 nm fluorescence, higher = more signal;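 also: score combines 667 nm spot fluorescence with signal to noise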
[7] = tested on: Neuregulin-1 EGF-like domain; experiment: small molecules binding NRG1 EGF domain – biochemical, small-molecule microarray, 635 nm fluorescence, primary screen (AID 1081); settings: higher = more signal;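 also: binding of the protein to compounds printed on small-molecule microarray slides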
[8] = FRG1 expression reporter modulators in myotubes – cell-based, C2C12 myotubes, firefly/Renilla luciferase, luminescence, FRG1 inhibition for FSHD, primary screen (AID 1084); settings: FRG1 promoter luciferase, higher = more signal, called active from +8 up or from −8 down
[9] = small molecules captured by biotinylated probe aFST – biochemical, small-molecule microarray, fluorescence 635/667, stem cell growth factor project, primary screen (AID 1086); settings: higher = more signal;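 also: score merges 667 nm fluorescence with signal-to-noise of each printed compound spot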
[10] = binders of probe aHhip on microarray, primary screen, stem cell growth factor project, biochemical, small-molecule microarray, fluorescence 635/667 (AID 1087); settings: higher = more signal;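 also: score merges spot fluorescence at 667nm with spot signal to noise ratio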

Sequence of Pro-neuregulin-1, membrane-bound isoform (Homo sapiens) (Q02297 whole entry, looked up, the tested form may be a part, canonical isoform): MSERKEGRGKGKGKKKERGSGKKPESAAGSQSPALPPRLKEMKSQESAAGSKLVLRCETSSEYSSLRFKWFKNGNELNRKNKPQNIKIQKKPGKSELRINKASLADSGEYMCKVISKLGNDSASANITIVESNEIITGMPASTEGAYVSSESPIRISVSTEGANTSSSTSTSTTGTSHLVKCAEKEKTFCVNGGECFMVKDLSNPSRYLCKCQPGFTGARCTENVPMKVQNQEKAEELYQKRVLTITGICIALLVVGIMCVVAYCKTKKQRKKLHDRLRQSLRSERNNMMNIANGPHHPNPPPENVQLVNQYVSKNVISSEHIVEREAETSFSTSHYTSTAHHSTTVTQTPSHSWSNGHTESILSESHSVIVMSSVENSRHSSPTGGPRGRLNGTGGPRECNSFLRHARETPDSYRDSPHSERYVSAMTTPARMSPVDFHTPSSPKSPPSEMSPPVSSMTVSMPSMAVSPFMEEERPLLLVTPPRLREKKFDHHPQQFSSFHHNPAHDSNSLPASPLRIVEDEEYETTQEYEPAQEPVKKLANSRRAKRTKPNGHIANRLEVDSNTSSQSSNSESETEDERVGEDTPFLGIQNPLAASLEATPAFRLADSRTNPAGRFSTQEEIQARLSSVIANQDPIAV
Sequence of Neurogenic locus notch homolog protein 2 (Homo sapiens) (Q04721 whole entry, looked up, canonical isoform): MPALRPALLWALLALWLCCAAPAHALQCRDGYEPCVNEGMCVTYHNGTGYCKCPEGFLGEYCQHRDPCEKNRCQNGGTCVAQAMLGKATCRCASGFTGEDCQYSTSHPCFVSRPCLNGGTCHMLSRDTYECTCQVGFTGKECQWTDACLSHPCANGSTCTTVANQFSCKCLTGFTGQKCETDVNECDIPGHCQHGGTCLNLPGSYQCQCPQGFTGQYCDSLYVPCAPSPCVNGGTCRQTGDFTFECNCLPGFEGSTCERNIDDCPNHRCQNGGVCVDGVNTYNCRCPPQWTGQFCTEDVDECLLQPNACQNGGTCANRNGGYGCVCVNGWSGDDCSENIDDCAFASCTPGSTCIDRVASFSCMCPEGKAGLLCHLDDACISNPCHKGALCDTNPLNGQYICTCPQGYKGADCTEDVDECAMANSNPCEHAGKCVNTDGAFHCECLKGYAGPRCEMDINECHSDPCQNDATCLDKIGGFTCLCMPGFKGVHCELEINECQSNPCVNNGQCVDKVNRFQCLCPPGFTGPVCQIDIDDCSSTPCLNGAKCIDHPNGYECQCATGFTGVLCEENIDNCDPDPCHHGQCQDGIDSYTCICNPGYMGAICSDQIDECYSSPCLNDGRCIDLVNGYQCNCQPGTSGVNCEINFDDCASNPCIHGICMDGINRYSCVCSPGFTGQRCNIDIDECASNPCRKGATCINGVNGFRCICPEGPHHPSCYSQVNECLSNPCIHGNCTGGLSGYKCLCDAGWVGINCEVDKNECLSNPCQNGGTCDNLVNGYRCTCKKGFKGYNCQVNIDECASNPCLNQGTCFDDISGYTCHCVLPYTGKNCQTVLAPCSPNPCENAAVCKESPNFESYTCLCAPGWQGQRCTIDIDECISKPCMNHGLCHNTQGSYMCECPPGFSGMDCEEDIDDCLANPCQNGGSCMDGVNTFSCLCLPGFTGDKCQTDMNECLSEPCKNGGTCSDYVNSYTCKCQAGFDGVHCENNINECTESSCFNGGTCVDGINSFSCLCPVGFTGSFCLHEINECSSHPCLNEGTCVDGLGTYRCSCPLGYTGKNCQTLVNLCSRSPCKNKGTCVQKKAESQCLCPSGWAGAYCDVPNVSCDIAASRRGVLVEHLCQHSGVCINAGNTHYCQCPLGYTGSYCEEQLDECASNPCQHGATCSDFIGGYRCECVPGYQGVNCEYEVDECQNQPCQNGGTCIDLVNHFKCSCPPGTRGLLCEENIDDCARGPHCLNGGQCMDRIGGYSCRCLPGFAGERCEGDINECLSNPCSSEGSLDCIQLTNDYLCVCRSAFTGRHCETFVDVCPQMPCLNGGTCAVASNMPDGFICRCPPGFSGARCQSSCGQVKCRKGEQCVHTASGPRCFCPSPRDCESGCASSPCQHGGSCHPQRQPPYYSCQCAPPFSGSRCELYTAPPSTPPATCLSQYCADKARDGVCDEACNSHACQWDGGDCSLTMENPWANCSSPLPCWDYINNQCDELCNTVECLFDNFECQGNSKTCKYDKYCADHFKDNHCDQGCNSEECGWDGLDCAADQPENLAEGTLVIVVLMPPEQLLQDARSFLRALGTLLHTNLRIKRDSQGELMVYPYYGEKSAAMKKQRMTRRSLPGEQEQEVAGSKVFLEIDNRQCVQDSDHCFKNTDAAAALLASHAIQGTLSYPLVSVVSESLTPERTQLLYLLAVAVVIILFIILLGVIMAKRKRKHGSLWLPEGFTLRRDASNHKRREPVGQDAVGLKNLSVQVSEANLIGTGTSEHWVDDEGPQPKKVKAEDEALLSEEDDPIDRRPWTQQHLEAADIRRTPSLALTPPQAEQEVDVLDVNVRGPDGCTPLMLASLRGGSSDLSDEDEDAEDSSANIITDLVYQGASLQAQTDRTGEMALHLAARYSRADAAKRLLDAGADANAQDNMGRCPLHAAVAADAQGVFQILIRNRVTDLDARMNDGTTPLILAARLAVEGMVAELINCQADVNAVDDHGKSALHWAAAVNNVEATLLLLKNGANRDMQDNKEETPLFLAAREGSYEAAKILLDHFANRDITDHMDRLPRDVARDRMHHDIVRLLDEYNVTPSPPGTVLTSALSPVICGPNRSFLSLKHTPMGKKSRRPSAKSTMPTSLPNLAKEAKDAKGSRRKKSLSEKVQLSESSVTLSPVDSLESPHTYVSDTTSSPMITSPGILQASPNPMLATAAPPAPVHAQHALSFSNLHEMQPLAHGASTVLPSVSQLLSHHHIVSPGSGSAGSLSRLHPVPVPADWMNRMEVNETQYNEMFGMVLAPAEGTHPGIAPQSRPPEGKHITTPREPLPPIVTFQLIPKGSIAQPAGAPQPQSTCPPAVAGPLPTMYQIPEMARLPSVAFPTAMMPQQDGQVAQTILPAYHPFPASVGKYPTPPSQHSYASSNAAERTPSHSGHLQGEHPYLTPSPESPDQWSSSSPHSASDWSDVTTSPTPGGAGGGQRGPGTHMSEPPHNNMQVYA

SMILES	composite z-score [1]	composite z-score [2]	composite z-score [3]	composite z-score [4]	composite z-score [5]	composite z-score [6]	composite z-score [7]	z-score [8]	composite z-score [9]	composite z-score [10]
O=C1O[C@H](c2ccccc2)[C@H](c2ccccc2)N2[C@H]1[C@@H](C(=O)N1CCCCCCC1)[C@]1(C(=O)Nc3ccc(C#CC4(O)CCCCCC4)cc31)[C@H]2c1ccc(O)cc1	3.63	1.42	0.807	0.822	1.36	1.36	1.2	-2.46 (inactive)	2.97	0.697
CC(=O)n1cc(C(O)C2C=CC3C(=O)N(c4ccccc4)C(=O)C3N2Nc2ccc(C(C)C)cc2)c2ccccc21 (stereo not given)	0.657	0.249	0.125	0.899	1.55	1.95	1.15	-0.833 (inactive)	1.07	-0.0645
C=C/C=C/[C@@H]1C(=C)CN([C@@H](Cc2ccccc2)C(=O)OC)[C@H]1[C@@H](O)Cc1ccccc1	-0.252	0.814	-0.109	0.34	0.186	0.404	1	-0.661 (inactive)	0.101	-0.0645
CN(C)C(=O)[C@@]1(Cc2ccccc2N=[N+]=[N-])N=C(c2ccc(OCCCO)cc2)O[C@H]1c1ccccc1	0.657	0.687	0.0282	0.359	1.63	1.2	1.32	-1.75 (inactive)	1.23	0.294
CC(=O)NCCCC[C@@H]1NC(=O)[C@H]2C[C@@H](C(=O)NCCCCCNC(=O)CS)[C@@H](c3cccc(OCCO)c3)N2C1=O	-0.0107	0.487	-0.133	-0.379	-0.544	-0.352	1.03	0.824 (inactive)	-0.203	-0.0074
O=C1OCC=C[C@H]2OC34C=CCN(c5ccc6ccccc6c5)C(=O)[C@H]3N(CCCCCO)C(=O)[C@@H]4[C@@H]12 (stereo not given in full)	1.43	-0.964	-0.0407	-0.61	-0.994	2.26	1.39	-0.139 (inactive)	-0.356	-0.338
Cc1ccc(C(C)CC(O)C2C=CC3C(=O)N(c4ccccc4)C(=O)C3N2Nc2ccc(C#N)cc2)o1 (stereo not given)	0.0794	-0.28	0.0489	0.954	1.7	1.88	1.08	-0.629 (inactive)	0.998	-0.283
CCOC(=O)C[C@H]1[C@H](OC(=O)c2ccccc2-c2ccccc2)[C@@H](NC(=O)c2ccccc2)c2cc(OCCCO)ccc2N1C(=O)c1ccccc1	-0.304	0.0919	-0.0885	0.585	0.494	0.127	0.0357	0.0899 (inactive)	0.0801	0.0274
O=C1C2C=CC(C(O)c3ccc(I)cc3)N(Nc3ccccc3)C2C(=O)N1c1ccccc1 (stereo not given)	0.996	0.404	0.106	0.368	1.54	2.13	1.22	-1.92 (inactive)	1.27	-0.0988
CCCCC(=O)N(CCN1CCOCC1)[C@@H]1CC(C(=O)NCCO)=C[C@H](Oc2c(I)cc(CO)cc2OC)[C@H]1O	-0.725	0.151	-0.146	0.511	0.555	0.171	0.384	0.912 (inactive)	0.0126	-0.549
O=C1O[C@H](c2ccccc2)[C@H](c2ccccc2)N2[C@H]1[C@@H](C(=O)N1CCCCCCC1)[C@]1(C(=O)Nc3ccc(C#CC4(O)CCCCCC4)cc31)[C@H]2c1ccccc1OCCO	4	2.61	0.935	1.46	1.83	2.5	1.33	-1.5 (inactive)	3.82	1.9
NCCCCCNC(=O)[C@H]1C[C@H]2C(=O)N[C@@H](Cc3ccccc3)C(=O)N2[C@H]1c1ccc(O)cc1	2.14	-0.045	0.175	0.199	0.685	1.73	0.573	0.902 (inactive)	1.46	0.883
NC(=O)[C@H]1[C@@H]2C(=O)O[C@@H](c3ccccc3)[C@@H](c3ccccc3)N2[C@@H](c2ccc(O)cc2)[C@]12C(=O)Nc1ccc(C#CC3=CCCCC3)cc12	0.124	0.813	-0.0979	-0.105	-0.734	1.22	1.25	1.23 (inactive)	0.0569	-0.406
COc1ccc([Si](C)(C)[C@H]2[C@H](CCO)O[C@@]3(C(=O)N(Cc4ccccc4)c4ccc(N5CCOC5=O)cc43)[C@@H]2C)cc1	-0.226	0.0044	-0.126	0.522	0.591	0.872	0.828	-2.79 (inactive)	0.135	-0.226
COc1cccc(/C=C(\C#N)C(=O)Nc2c(C)n(C)n(-c3ccccc3)c2=O)c1	-0.408	0.251	-0.107	0.324	0.694	1.06	1.1	-0.496 (inactive)	0.336	-0.216
CCc1cccc(NC(=O)O[C@H]2[C@H](OC(=O)Nc3ccccc3)[C@H](OC(=O)Nc3ccccc3)[C@@H](OC)O[C@@H]2CO)c1	-0.0949	0.0776	0.0457	1.2	1.19	1.7	1.25	2.16 (inactive)	0.766	-0.201

SMILES	composite z-score [1]	composite z-score [2]	composite z-score [3]	composite z-score [4]	composite z-score [5]	composite z-score [6]	composite z-score [7]	z-score [8]	composite z-score [9]	composite z-score [10]
CCOC(=O)C1=C[C@@H](C(C)(C)C)N(S(=O)(=O)c2ccc(C)cc2)[C@H]1c1ccccc1	0.401	0.685	0.0524	0.69	1.63	0.4	0.954	-1.66 (inactive)	1.04	0.206
COCCOC(=O)N1C(=O)[C@@]2(c3cc(C#CCNC(N)=O)ccc31)[C@H](c1ccc(O)cc1)N1[C@H](c3ccccc3)[C@H](c3ccccc3)OC(=O)[C@H]1[C@@H]2C(N)=O	0.161	-0.412	-0.161	-0.484	-2.04	-0.702	-0.0682	0.0283 (inactive)	-0.567	-0.39
CCOC(=O)C1=C[C@@H](c2ccccc2)N(S(=O)(=O)c2ccc(C)cc2)[C@H]1c1ccccc1	0.119	-0.137	-0.0659	0.21	0.917	0.442	0.296	-0.401 (inactive)	0.171	-0.0994
COc1cc(C(O)C2C=CC3C(=O)N(Cc4ccccc4)C(=O)C3N2n2cnnc2)cc(OC)c1OC (stereo not given)	-0.246	0.606	0.133	0.537	1.49	0.332	1.14	-1.7 (inactive)	0.39	-0.0867
COC(=O)C(CC#Cc1ccc2c(c1)[C@]1(C(=O)N2)[C@H](c2ccc(O)cc2)N2[C@H](c3ccccc3)[C@H](c3ccccc3)OC(=O)[C@H]2[C@@H]1C(=O)N1CCCCCCC1)C(=O)OC	3.08	0.716	0.61	0.156	1.08	1.19	1.19	-0.546 (inactive)	2.44	0.17
Cc1ccccc1C(O)C1C=CC2C(=O)N(c3ccccc3)C(=O)C2N1Nc1ccc([N+](=O)[O-])cc1 (stereo not given)	-0.0848	0.804	-0.0271	0.681	1.07	1.87	1.27	-1.24 (inactive)	0.886	-0.189
CCCCC=C[C@@H](NC(=O)c1ccccc1)c1ccccc1	0.277	0.241	0.0011	0.356	1.21	0.868	1.02	1.03 (inactive)	0.866	-0.206
COCCOC(=O)N1C(=O)[C@@]2(c3cc(C#CCCO)ccc31)[C@H](c1ccccc1OCCO)N1[C@H](c3ccccc3)[C@H](c3ccccc3)OC(=O)[C@H]1[C@@H]2C(=O)N1CCCCCCC1	2.91	0.821	0.452	0.413	1.14	1.72	1.32	-3.3 (inactive)	2.59	2.43
O=C(CS)NCCCCCCNC(=O)[C@@H]1C[C@@H]2C(=O)NCC(=O)N2[C@@H]1c1ccc(O)cc1	0.169	-0.0906	-0.157	-0.505	-0.918	-0.75	0.729	-1.15 (inactive)	-0.183	-0.0324
C=C[C@H](C)[C@H](OC(=O)Nc1ccc(OC)cc1)c1ccc(OCCO)cc1	0.284	-0.294	-0.181	-1.65	-1.34	-0.154	0.834	3.14 (inactive)	-0.635	-0.0173
CCC(CC)C(O)C1C=CC2C(=O)N(c3ccccc3)C(=O)C2N1Nc1ccc([N+](=O)[O-])cc1 (stereo not given)	0.453	-0.0903	0.22	0.848	1.56	1.07	1.26	-1.91 (inactive)	0.944	0.327
CC(CO)N1C(=O)[C@@H]2[C@H]3C(=O)OCC=C[C@H]3OC23C=CCN(c2ccc(Cl)cc2)C(=O)[C@@H]13 (stereo not given in full)	1.22	-1.45	-0.19	-1.14	-1.68	-0.87	0.688	0.529 (inactive)	-0.672	-0.169
CN(C)C(=O)[C@]1(CCS(=O)(=O)c2ccccc2)N=C(c2ccc(OCCCO)cc2)O[C@@H]1c1ccccc1	0.227	0.398	0.0759	0.88	1.58	1.76	1.35	-1.74 (inactive)	0.968	-0.236
CN(C)CCCC[C@@H]1NC(=O)[C@@H]2C[C@H](C(=O)O)[C@H](c3cccc(OCCO)c3)N2C1=O	0.119	-0.326	-0.186	-0.392	-0.561	-0.579	-0.106	1.3 (inactive)	-0.124	-0.175
CC(C)(C)OC(=O)CC[C@]12N=C(c3ccc(OCCCO)cc3)O[C@H]1c1ccccc1N(Cc1ccccc1)C2=O	0.555	0.178	0.0436	0.329	0.0567	0.457	1.13	-1.7 (inactive)	0.259	-0.187
CN(C)CCCNC(=O)[C@@H]1c2ccccc2C(=O)N(C2CCCCC2)[C@H]1c1ccc(CO)cc1	-0.537	0.249	0.0036	0.577	1.57	1.59	1.41	-0.988 (inactive)	0.434	-0.131
